The results in this text go back to PubChem BioAssay AID504848 (National Center for Advancing Translational Sciences (NCATS), 2011).

The structures appear in SMILES notation. Among all 2,300 compounds or so, about 1,400 (61%) were called active. Roughly 29% stayed inconclusive and do not appear here. So high a share suggests a set chosen from earlier hits. The list shows a part of the results. A number with no mark means an inactive call. The call rests on the fitted dose curve; in most records, active means well fitted inhibition curve with a large enough effect; inconclusive means small, poorly fitted or top-dose-only effect, or effect the other way; inactive means no such curve, though single readings can be large or run the other way.
On the % scale 0 is the no-effect control and ±100 the full control effect; potency means the concentration at half of the fitted maximal effect.

This assay in a line: Confirmation screen for delayed death inhibitors of the malarial parasite plastid, 96 hour incubation. Further: nearly all actives have a fitted effect of over 60% in size. As to conditions: P. falciparum luciferase growth in erythrocytes; series mostly up to 28.7 µM; activity change, negative = inhibition: at the top concentration. The gist of the method:
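Two-generation (96 h, 37 C) exposure of P. falciparum carrying an integrated firefly luciferase reporter in erythrocytes, 0.1% parasitemia and 2% hematocrit final, Albumax-supplemented RPMI. Luminescence decrease measures growth inhibition.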
In the case of `CCOC(=O)Cn1nnnc1C(CC)N(Cc1cccs1)Cc1cc2ccc(OC)cc2[nH]c1=O` (stereo unspecified), the Potency is 12.6 µM (active). Turning to `Nc1c(N(Cc2ccco2)C(=O)c2ccc(Br)cc2)c(=O)[nH]c(=O)n1Cc1ccccc1`, the “activity change, negative = inhibition” value is -7.43%.

Consider `O=C(N/N=C(\CC(=O)c1cccs1)C(F)(F)F)c1ccncc1`, for which the “activity change, negative = inhibition” value was -31.4%. For `Cc1nn(C(C)C(=O)NCCCc2ccccc2)c(=O)c2nn(-c3ccccc3)c(C)c12` (stereo unspecified), the Potency is 12.6 µM (active).

Consider `Cc1nn(C)c(C)c1C(C)NC(=O)c1ccc(OC2CCN(Cc3ccccn3)CC2)cc1` (stereo unspecified), for which the “activity change, negative = inhibition” value is -14.3%. Turning to `CN(C)S(=O)(=O)c1ccc(Cl)c(NC(=O)CN2C(=O)NC(C)(C3CC3)C2=O)c1` (stereo unspecified), the Potency is 12.6 µM (active). Same read-out and setting: then `Cc1cccc(-n2c(C)cc(/C=N\NC(=O)c3cccs3)c2C)c1`, with 12.6 µM (active).

Regarding `CCOc1ccccc1C1N=C(c2ccc(OC)cc2)CC(c2ccccc2O)N1` (stereo unspecified), the Potency is 12.6 µM (active).

As to `O=C(NCc1ccccc1)C(c1cccnc1)N(C(=O)c1ccccn1)c1ccccc1F` (stereo unspecified), the “activity change, negative = inhibition” value was -26.2%.

Take `COc1ccc2c(c1OC)C(=O)OC2Nc1nc(-c2ccccc2)cs1` (stereo unspecified): the “activity change, negative = inhibition” value was -104%. For `C#Cc1ccc(CN2CCN(CCCc3ccccc3)C(CCO)C2)cc1` (stereo unspecified), the Potency was 7.08 µM (active). Still for that read-out and setting: then `Cc1ccc(OCCSCc2nnc(NC(=O)Nc3cccc(Cl)c3)s2)cc1`, with 2 µM (active); and `CC(C)CC1NC(=S)N(Cc2ccccc2)C1=O` (stereo unspecified), with 3.98 µM (active). Regarding `CCn1c(=O)n(CC)c2cc(N3CCCC3)c(NC(=O)c3ccc(C)cc3)cc21`, the Potency was 7.08 µM (active). Still for that read-out and setting: then `CCN(CC)C(=O)COc1coc(CN2CCN(c3ccccc3)CC2)cc1=O`, with 7.94 µM (active); and `COC(=O)c1c(-c2ccccc2)csc1NC(=O)c1c(-c2ccccc2)noc1C`, with 14.1 µM (active). The same measure, in the same setting: the figure for `COc1ccc2c(ccc[n+]2CC(=O)c2ccccc2)c1` is 14.1 µM (active); for `O=C(CSc1nc2cc([N+](=O)[O-])ccc2n1-c1ccccc1)NCc1ccc2c(c1)OCO2` it is 11.2 µM (active); for `CC1(C)Cc2c(ccc3ccccc23)C(c2cc3ccccc3oc2=O)=N1` it is 4.47 µM (active). As for `O=C(CCNS(=O)(=O)c1cccc2nonc12)NCCc1ccc(Cl)cc1`, the Potency was 11.2 µM (active).

Take `COc1ccc(CCNC(=O)C(=O)NCC2OCCN2S(=O)(=O)c2ccc3c(c2)OCCO3)cc1OC` (stereo unspecified): the Potency was 11.2 µM (active).

With `O=C(CCl)Nc1ccc(Sc2ccc(NC(=O)CCl)cc2)cc1`, the Potency is 2.51 µM (active). As for `O=S1(=O)C=C(Sc2nnc(-c3ccccc3)o2)c2ccccc21`, the Potency was 14.1 µM (active).

Regarding `O=C1N=C(N2CCN(c3ccccc3)CC2)S/C1=C/c1cccs1`, the Potency was 12.6 µM (active). Still for that read-out and setting: the figure for `O=C(NCc1ccccn1)Nc1cc(Cl)ccc1Cl` is 6.31 µM (active); for `COc1ccc(C2CC(=O)C3=C(C2)Nc2ccccc2NC3c2coc3ccccc3c2=O)cc1OC` (stereo unspecified) it is 1.12 µM (active); for `O=C(NC1CCCC1)C(c1ccncc1)N(Cc1ccco1)C(=O)c1ccc(-c2ccccc2)[nH]1` (stereo unspecified) it is 7.94 µM (active). Regarding `Fc1ccccc1N1CCN(c2ncnc3[nH]ncc23)CC1`, the “activity change, negative = inhibition” value was -3.78%. Turning to `O=C(NC(Cc1c[nH]c2ccccc12)C(=O)Nc1ccc(F)cc1)c1cccs1` (stereo unspecified), the Potency was 10 µM (active).

Regarding `Clc1ccc(-c2c[n+](Cc3ccc(Br)cc3)c3n2CCCCC3)cc1`, the Potency is 0.0251 µM (active). On the same count and under the same terms, then `Cc1ccc(-n2cc(CN3CCC(CO)(Cc4cccc(C(F)(F)F)c4)CC3)cn2)cc1`, with 7.94 µM (active); and `Cn1c(CCN2CCCC2)nc2cc(NS(=O)(=O)c3ccc(Cl)cc3)ccc21`, with 6.31 µM (active); and `O=C(c1ccc(Br)o1)N1CCN(c2ccc3nnc(-c4ccccc4)n3n2)CC1`, with 7.94 µM (active). Turning to `CCOC(=O)NC(=O)COC(=O)c1ccc(O)cc1`, the “activity change, negative = inhibition” value was 13.7%. Turning to `CCOC(=O)C(=Cc1ccc(Br)cc1)C(=O)OCC`, the Potency is 7.94 µM (active).

On to `Cc1ccc(/C=C/C(=O)NC(C)c2ccccc2)cc1` (stereo unspecified), for which the Potency is 11.2 µM (active). Same read-out and setting: the figure for `Cc1cc(Cl)cc(C)c1OCCn1ccnc1` is 11.2 µM (active); for `CCCCCCCOc1ccc(C2(C)NC(=O)NC2=O)cc1` (stereo unspecified) it is 8.91 µM (active). Take `Cn1c(=O)[nH]c(=O)c2c1nc(NCc1ccccc1)n2Cc1ccc(F)cc1`: the Potency was 3.55 µM (active).

`Cc1cc(=O)n2nc(N3CCC(C(=O)NCc4ccc(F)cc4)CC3)sc2n1`: the Potency is 8.91 µM (active). On the same count and under the same terms, the figure for `c1ccn2cc(C34CC5CC(CC(C5)C3)C4)nc2c1` is 12.6 µM (active); for `C/C=C(\C)C(=O)NCCN1C2=NC[C@H](Cc3ccccc3)N2C[C@H]1Cc1ccc(O)cc1` it is 3.55 µM (active); for `CN(C)S(=O)(=O)c1ccc(NCC2COc3ccccc3O2)c([N+](=O)[O-])c1` (stereo unspecified) it is 12.6 µM (active).

Regarding `COc1cc2c(cc1OC)CN(C(=O)c1cc(C3CC3)nn1-c1ccccc1)CC2`, the Potency was 12.6 µM (active). The same measure, in the same setting: the figure for `COc1cccc(-c2sc3ccc(OC)cc3c2-c2cc(F)cc(OC)c2)c1` is 10 µM (active); for `CCO[C@H]1OC(C(=O)N2CCN(Cc3ccc4c(c3)OCO4)CC2)=C[C@@H](c2ccc(C(F)(F)F)cc2)[C@@H]1CCCO` it is 2 µM (active); for `CCN(CC)c1ccc(NC(=S)NC(=O)C2CCC2)cc1` it is 11.2 µM (active). On the same count and under the same terms, the figure for `COc1ccc(CNn2c(-c3ccccc3F)nc3ccccc3c2=O)cc1OC` is 5.01 µM (active); for `Cc1ccc2cc3cc(C(=O)NCCCN4CCCC4=O)oc3nc2c1` it is 1 µM (active); for `Cc1cc(C)n2nc(C(=O)N/N=C/c3c4ccccc4cc4ccccc34)nc2n1` it is 4.47 µM (active). With `COc1ccc(C2(CCN)CC(C)N(C)CC2C)cc1` (stereo unspecified), the Potency is 15.8 µM (active).

Consider `CC(C)N(c1ccccc1)c1ccc(NC(=O)CCl)cc1`, for which the Potency was 2.51 µM (active).

`CCOc1ccc(-n2c(N)c(-c3nc4ccccc4n3C)c3nc4ccccc4nc32)cc1`: the Potency was 3.98 µM (active). Turning to `O=C(/C=C/Sc1ncn[nH]1)c1ccc(Cl)cc1`, the Potency is 12.6 µM (active). In the case of `Cc1ccc(NC2=C/C(=N\S(=O)(=O)c3cccs3)c3ccccc3C2=O)c(C)c1`, the Potency is 0.0708 µM (active).

On to `CC(C)(C)OC(=O)[C@H]1[C@H](c2ccc([N+](=O)[O-])cc2)C2(C(=O)c3ccccc3C2=O)C2c3ccccc3C=NN21` (stereo partly specified), for which the Potency was 5.01 µM (active). As to `COC(=O)Cc1ccc(NC(=O)C(c2ccccc2)c2ccccc2)cc1`, the Potency was 10 µM (active). Still for that read-out and setting: the figure for `CC(C)[C@H](NC(=O)[C@@H]1Cc2c([nH]c3ccccc23)C2c3ccccc3C(=O)N21)C(=O)N1CCC[C@@H]1C(=O)O` (stereo partly specified) is 14.1 µM (active). For the compound `C=CCNC(=O)c1onc(CSc2ccc(F)c(F)c2)c1C(=O)O`, the “activity change, negative = inhibition” value is -32.6%. On to `CC[n+]1ccccc1/C=C/c1ccc(N(C)C)cc1`, for which the Potency was 1.58 µM (active). Still for that read-out and setting: then `Cc1ccc(C)c(/C=C/C(=O)c2ccccc(=O)c2O)c1`, with 11.2 µM (active).

`CC1=CC(C)(C)N2C(=O)C3(NCCc4c3[nH]c3ccccc43)c3cc(C)cc1c32` (stereo unspecified): the Potency was 11.2 µM (active). Still for that read-out and setting: the figure for `COC(=O)c1ccc(NC(=O)c2cccc(NC(=O)c3ccccc3)c2)cc1` is 7.94 µM (active); for `Cc1nnnn1/C(=C\c1ccccc1)C(=O)OCC(=O)N1CC2(C)CC1CC(C)(C)C2` (stereo unspecified) it is 10 µM (active). Turning to `CC(=O)N1CCc2cc(S(=O)(=O)N3CC(C)CC(C)C3)ccc21` (stereo unspecified), the Potency was 8.91 µM (active). The same measure, in the same setting: the figure for `Cc1c(C#N)c(NC(=O)CCl)n(Cc2ccccc2)c1C` is 4.47 µM (active); for `O=C1c2ccccc2C(=Nc2ccccc2)C1c1cccc(Br)c1` (stereo unspecified) it is 3.98 µM (active). Same read-out and setting: the figure for `CC(C)(C)c1cc(NC(=O)CCl)n(-c2ccccc2)n1` is 8.91 µM (active); for `CCOc1ccc(S(=O)(=O)Nc2cc(S(=O)(=O)N(CC)CC)ccc2N2CCCC2)cc1` it is 0.501 µM (active). Same read-out and setting: the figure for `O=C1C(=O)c2ccccc2C(O)=C1C1CCC(c2ccc(Cl)cc2)CC1` (stereo unspecified) is 0.0158 µM (active); for `COc1ccc(CCNc2cc(C)nc3c(-c4ccc(Cl)cc4)c(C)nn23)cc1OC` it is 11.2 µM (active); for `O=C(CSc1nnc(NC(=O)c2ccccc2[N+](=O)[O-])s1)NCC1CCCO1` (stereo unspecified) it is 14.1 µM (active). Regarding `Cc1ccc(C(=O)OCc2nnc(-c3ccc(Br)cc3)o2)cc1`, the “activity change, negative = inhibition” value was -5.53%. With `Cc1ccc2c(c1)N(CCC(=O)NCc1ccco1)C(=O)CO2`, the “activity change, negative = inhibition” value is -3.07%. As to `O=[N+]([O-])c1ccc(Sc2cccc3cccnc23)c([N+](=O)[O-])c1`, the Potency is 2.82 µM (active). Still for that read-out and setting: then `O=C(c1ccc(Cl)cc1)C(CN1CCCCC1)c1ccccc1` (stereo unspecified), with 12.6 µM (active).

In the case of `CCOC(=O)N1C/C(=C\c2ccccc2)C(=O)/C(=C/c2ccccc2)C1`, the Potency is 4.47 µM (active). For `COc1cc(/C=C2\CC(C(C)(C)C)C/C(=C\c3cc(OC)c(OC)c(OC)c3)C2=O)cc(OC)c1OC` (stereo unspecified), the Potency is 3.16 µM (active). The same measure, in the same setting: the figure for `CCc1ccc(/C=C/c2c[nH]c3ccccc23)[n+](CC)c1` is 0.0501 µM (active); for `COc1ccc(OC)c(CCNC(=O)CCn2nc(C)c3c(C)n(-c4ccccc4)nc3c2=O)c1` it is 5.62 µM (active).

As to `COc1ccccc1-c1coc2cc(OC(=O)N3CCOCC3)ccc2c1=O`, the “activity change, negative = inhibition” value was -2.61%.

In the case of `Brc1ccccc1-c1nnc(COc2ncnc3c2cnn3-c2ccccc2)o1`, the “activity change, negative = inhibition” value was -8.78%. For the compound `O=C(NCCCN1CCCC1)c1ccc2c(c1)N(Cc1ccccc1F)C(=O)c1ccccc1S2=O` (stereo unspecified), the Potency is 11.2 µM (active). The same measure, in the same setting: then `CO[C@H]1OC2O[C@@]3(C)CC[C@H]4[C@H](C)CC[C@@H]([C@H]1C)[C@@]24OO3` (stereo partly specified), with 0.0631 µM (active). On the same count and under the same terms, the figure for `COc1cc(CN2CCN(S(=O)(=O)c3ccccc3)CC2)cc(OC)c1OC` is 2.24 µM (active). The same measure, in the same setting: then `COc1ccccc1OCC(=O)NNc1c2ccccc2nc2ccccc12`, with 5.01 µM (active); and `C#CCn1c(S(=O)(=O)Cc2ccc(F)cc2)nc(-c2ccccc2)c1-c1ccccc1`, with 12.6 µM (active); and `CCCCc1nc2cc(C(=O)N3CCN(c4nc(C)cnc4C)CC3)ccc2o1`, with 10 µM (active).

As to `CC(C)CNC(=O)C(=O)Nc1cc2c3c(c1)C(C)C(=O)N3CCC2` (stereo unspecified), the Potency was 14.1 µM (active). Still for that read-out and setting: then `O=C(c1ccc2c(c1)N(Cc1cccc(Cl)c1)C(=O)c1ccccc1S2(=O)=O)N1CCN(c2ccccn2)CC1`, with 2.82 µM (active). Turning to `C#CCOCCOCCOCCNc1nc(N2CCN(C(=O)Cn3cc(CC(C)O)nn3)CC2)nc(N2CCN(C(=O)[C@H]([C@@H](C)CC)n3cc(CCCN=C(N)N)nn3)CC2)n1` (stereo partly specified), the Potency was 1 µM (active). The same measure, in the same setting: the figure for `CCCN(CCC)c1ccc(CC(=O)NC(C)Cc2ccccc2)cc1` (stereo unspecified) is 12.6 µM (active). `O=C(COc1ccccc1)N1c2ccccc2Sc2ccccc21`: the Potency is 11.2 µM (active). Same read-out and setting: the figure for `Cc1ccccc1C1=NC(C(F)(F)F)(C(F)(F)F)c2c(n(-c3ccc(F)cc3)c(=O)[nH]c2=O)N1` is 11.2 µM (active); for `O=C(/C=C/Sc1ccccc1)c1ccccc1` it is 11.2 µM (active). `CC[C@@H](C)C(NC(=O)OC(C)(C)C)c1cn([C@@H](Cc2ccc(O)cc2)C(=O)N2CCN(C(=O)OC(C)(C)C)CC2)nn1` (stereo partly specified): the Potency was 8.91 µM (active).
